Here are results for 8 compounds from PubChem BioAssay (NCI).

What all share (experiment): NCI-60 one-dose screen, 48 h (100 = growth as untreated, 0 = no growth, -100 = all killed)
One assay deals with HCT-15 colon. The conditions noted are these: 10 µM unless noted.
In another assay the test system is SNB-75 CNS. Particulars: 10 µM unless noted.
In a further assay the test system is SNB-19 CNS. The conditions noted are these: 10 µM unless noted.
The subject of the next assay is U251 CNS. The conditions noted are these: 10 µM unless noted.
For a further assay, the system named is PC-3 prostate. The conditions noted are these: 10 µM unless noted.
The subject of another assay is SK-MEL-5 melanoma. The conditions noted are these: 10 µM unless noted.
A further assay deals with UACC-62 melanoma. The conditions noted are these: 10 µM unless noted.
A further assay has as its system LOX IMVI melanoma. The conditions noted are these: 10 µM unless noted.
The subject of a further assay is SK-MEL-28 melanoma. Particulars: 10 µM unless noted.
The next assay deals with EKVX NSCLC. Particulars: 10 µM unless noted.
A further assay deals with SN12C renal. Particulars: 10 µM unless noted.
The next assay relates to UO-31 renal. Particulars: 10 µM unless noted.
The subject of the next assay is TK-10 renal. The conditions noted are these: 10 µM unless noted.
The test system of a further assay is ACHN renal. Particulars: 10 µM unless noted.
Another assay concerns CAKI-1 renal. Particulars: 10 µM unless noted.
For another assay, the system named is A498 renal. Particulars: 10 µM unless noted.
The next assay concerns CCRF-CEM leukemia. The conditions noted are these: 10 µM unless noted.
The test system of the next assay is MOLT-4 leukemia. The conditions noted are these: 10 µM unless noted.
The subject of a further assay is SK-MEL-2 melanoma. The conditions noted are these: 10 µM.
For the next assay, the system named is HT29 colon. The conditions noted are these: 10 µM unless noted.

Each structure is given as a SMILES string. This is part of a sample that, as a whole, favours compounds with a hit. Of some 83,000 tested, about 20% had one in any assay.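 Testing used 96-well plates and a 48-hour single-concentration exposure. Example: -40 means 40% of the starting cells died.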 Unmarked numbers belong to inactive results. Activity calls are given as the source filed them. The calls were made as follows: active = growth percent below 10; inactive = the rest.

Turning to `COCCN1CCN(Cc2ccc(-c3n[nH]c4c3C(=O)c3c(NC(=O)NN5CCOCC5)cccc3-4)cc2)CC1`, the growth in the assay on HCT-15 colon was -13.6% (active); with SNB-75 CNS it was -37.6% (active); in the assay with SNB-19 CNS, 2.99% (active); in the assay with U251 CNS, 1.69% (active); in the assay with PC-3 prostate it was 3.15% (active); with SK-MEL-5 melanoma, -23.8% (active). The growth is -44.9% (active) in the assay on UACC-62 melanoma; -77.2% (active) in the assay on LOX IMVI melanoma; -39.7% (active) in the assay with SK-MEL-28 melanoma; -3.26% (active) with EKVX NSCLC; 7.64% (active) in the assay with SN12C renal; -14.2% (active) in the assay on UO-31 renal. Moreover, the growth in the assay with TK-10 renal was -30.9% (active); in the assay with ACHN renal, 3.84% (active); with CAKI-1 renal, -18.3% (active); with A498 renal, -22% (active); with CCRF-CEM leukemia, -15.3% (active); with MOLT-4 leukemia it was -15% (active).

Take `Cc1cn(-c2cc(NC(=O)c3ccc(C)c(Nc4nccc(-c5cccnc5)n4)c3)cc(C(F)(F)F)c2)cn1`: the growth is 22.8% in the assay on HCT-15 colon; 55.7% in the assay with SNB-75 CNS; 69.9% in the assay with SNB-19 CNS; 26% in the assay on PC-3 prostate; -22.5% (active) in the assay on SK-MEL-5 melanoma; 9.88% (active) with UACC-62 melanoma. Moreover, the growth with LOX IMVI melanoma is 44.1%; in the assay on SK-MEL-28 melanoma it was -27.1% (active); in the assay on EKVX NSCLC, 69.6%; in the assay with SN12C renal, 66.9%; with UO-31 renal it was -3.45% (active); in the assay with TK-10 renal, 75.1%. Further, the growth is 55.8% in the assay on ACHN renal; 50.6% with CAKI-1 renal; 82.2% with A498 renal; 36.2% with CCRF-CEM leukemia; 42.9% with MOLT-4 leukemia.

With `CCN(CC)CCNC(=O)c1c(C)[nH]c(/C=C2\C(=O)Nc3ccc(F)cc32)c1C`, the growth with HCT-15 colon was 11%; with SNB-75 CNS, 18.2%; in the assay with SNB-19 CNS, 9.51% (active); in the assay with U251 CNS, -79.3% (active); with PC-3 prostate, 21.6%; in the assay with SK-MEL-5 melanoma, -98% (active). The growth with UACC-62 melanoma was -63.6% (active); in the assay on LOX IMVI melanoma it was -81.9% (active); in the assay with SK-MEL-28 melanoma, -69.1% (active); in the assay with EKVX NSCLC, 17.8%; in the assay on SN12C renal, 26%; with UO-31 renal it was 7.88% (active). For the same compound, the growth with TK-10 renal was 27.1%; with ACHN renal, -12.8% (active); in the assay with CAKI-1 renal, 17.5%; in the assay on A498 renal, 47.4%; in the assay on CCRF-CEM leukemia it was 7.54% (active); in the assay with MOLT-4 leukemia it was 17%.

For the compound `N#CC(C#N)=NO`, the growth is 104% with HCT-15 colon; 89.1% with SNB-75 CNS; 102% with SNB-19 CNS; 95.2% with U251 CNS; 71.8% in the assay on PC-3 prostate; 108% in the assay on SK-MEL-5 melanoma. For the same compound, the growth in the assay with UACC-62 melanoma was 102%; in the assay with LOX IMVI melanoma, 95.8%; in the assay with SK-MEL-28 melanoma, 110%; in the assay with SK-MEL-2 melanoma, 100%; with EKVX NSCLC, 92.4%; with SN12C renal, 106%. Besides, the growth is 98.6% with UO-31 renal; 93.9% with TK-10 renal; 98.4% in the assay with ACHN renal; 87% in the assay with CCRF-CEM leukemia; 99.8% in the assay on MOLT-4 leukemia.

Take `COC(=O)Nc1nc2ccc(C(=O)c3ccc(N(C)C4COC4)cc3)cc2[nH]1`: the growth was 0.909% (active) in the assay with HT29 colon; 16.4% in the assay with SNB-75 CNS; 26.9% in the assay with SNB-19 CNS; 17.2% in the assay with U251 CNS; 24.2% in the assay on PC-3 prostate; 3.76% (active) in the assay with SK-MEL-5 melanoma. Also, the growth is 34.3% in the assay with UACC-62 melanoma; 20.4% in the assay with LOX IMVI melanoma; 56.9% in the assay on SK-MEL-28 melanoma; 26.9% in the assay on EKVX NSCLC; 30.9% in the assay with SN12C renal; 45.3% in the assay on UO-31 renal. Further, the growth in the assay with TK-10 renal was 66%; with ACHN renal, 39%; with CAKI-1 renal, 31.2%; with A498 renal it was 10%; in the assay with CCRF-CEM leukemia it was 15.9%; with MOLT-4 leukemia it was 10.5%.

As for `CC(C)Nc1cc(-c2c[nH]c(C(=O)N[C@H](CO)c3cccc(Cl)c3)c2)c(Cl)cn1`, the growth in the assay on HT29 colon was 1.57% (active); with SNB-75 CNS it was 51.8%; in the assay with SNB-19 CNS, 51.3%; in the assay on U251 CNS it was 28%; in the assay with PC-3 prostate it was 34.9%; in the assay on SK-MEL-5 melanoma, -7.93% (active). Besides, the growth with UACC-62 melanoma was 11.7%; in the assay on LOX IMVI melanoma, 14%; in the assay on SK-MEL-28 melanoma, 5.19% (active); with EKVX NSCLC it was 38.9%; in the assay on SN12C renal, 52.2%; in the assay on UO-31 renal, 18.2%. For the same compound, the growth with TK-10 renal is 16.2%; in the assay on ACHN renal it was 31%; with CAKI-1 renal it was 35.3%; in the assay with A498 renal it was 4.24% (active); in the assay with CCRF-CEM leukemia, 26.1%; with MOLT-4 leukemia, 12.6%.

Turning to `C=CC(=O)Nc1cccc(Oc2nc(Nc3ccc(N4CCN(C)CC4)cc3)nc3ccsc23)c1`, the growth in the assay with HT29 colon was -60% (active); with SNB-75 CNS, -81.1% (active); with SNB-19 CNS, 12.8%; in the assay with U251 CNS it was -84.7% (active); with PC-3 prostate, -44.5% (active); in the assay on SK-MEL-5 melanoma, -97.2% (active). Moreover, the growth is -78.2% (active) with UACC-62 melanoma; -85% (active) in the assay with LOX IMVI melanoma; -91.6% (active) in the assay with SK-MEL-28 melanoma; 16.4% in the assay with EKVX NSCLC; -70.6% (active) in the assay with SN12C renal; -89.6% (active) in the assay with UO-31 renal. For the same compound, the growth is -79% (active) in the assay on TK-10 renal; -96.6% (active) with ACHN renal; -71.4% (active) with CAKI-1 renal; 33.6% in the assay on A498 renal; 1.89% (active) with CCRF-CEM leukemia; -37.7% (active) in the assay with MOLT-4 leukemia.

On to `CCCC(=O)OCC1OC(n2cnc3c(=S)nc(N)[nH]c32)C(OC(=O)CCC)C1OC(=O)CCC` (stereo unspecified), for which the growth in the assay on HT29 colon is 30.2%; in the assay on SNB-75 CNS it was 34.8%; in the assay on SNB-19 CNS, 89.3%; with U251 CNS, 68.2%; in the assay on PC-3 prostate, 76.1%; in the assay with SK-MEL-5 melanoma, 42.8%. For the same compound, the growth in the assay on UACC-62 melanoma is 8.36% (active); in the assay with LOX IMVI melanoma it was 12%; with SK-MEL-28 melanoma, 75.8%; in the assay on SK-MEL-2 melanoma it was 15%; with EKVX NSCLC, 42.4%; in the assay on SN12C renal it was 42.8%. The growth in the assay on UO-31 renal is 43.3%; with TK-10 renal, 23.5%; with ACHN renal, 39.7%; in the assay on A498 renal, -2.02% (active); in the assay on MOLT-4 leukemia, 0.324% (active).
